Experimental data: PubChem BioAssay AID504863 (Sanford-Burnham Center for Chemical Genomics, 2011)
This is one part of the list. A number with no mark means an inactive call. Calls of active or inactive are those of the source.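 Rule for the calls: active = inhibition averaging 50% or more, tested at 20 µM; inactive = the rest.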

What follows are molecules tested on diaphorase (Clostridium kluyveri) (assay: C. kluyveri diaphorase inhibition, resazurin coupling – biochemical, fluorescence intensity, 30 µM NADPH, counter-screen for P. falciparum G6PD inhibitor project, confirmation (AID 504863;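 note: 0% = DMSO with enzyme and 100% = DMSO wells lacking diaphorase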)). Details: Diaphorase/resazurin coupled assay, resorufin fluorescence, at 20 µM, stronger effect = higher value.
Molecule `Cc1ccc(/C=C/C(=O)Nc2ccc([N+](=O)[O-])c(NC(=O)/C=C/c3ccc(C)o3)c2)o1` has an inhibition of -7.03%.
With `OCCN1CCN(C(=S)c2ccc(-c3ccccc3)cc2)CC1` the inhibition was 2.65%.
With `COc1cccc(C(=O)Nc2nnc(S(=O)(=O)N(C)c3ccccc3)s2)c1` the inhibition was 56.8% (active).
Work on `O=C(Nc1nc(-c2ccncc2)cs1)C1COc2ccccc2O1` (stereo unspecified) yielded an inhibition of -24.7%.
`Cc1ccnc(-n2sc3ccccc3c2=O)n1` gave an inhibition of -26.9%.
For `CCSc1nnc(NC(=O)c2ccc(C)cc2)s1`, the inhibition was 56.5% (active).
With `COc1c(O)ccc2c1CN1CCc3cc4c(cc3C1C2)OCO4` (stereo unspecified) the inhibition was 8.58%.
Molecule `O=C1C=CC(=O)N1c1ccc(N2CCCCC2)cc1` has an inhibition of -16.6%.
In the case of `Cc1ccc(NC(=O)Cn2sc3ccccc3c2=O)cc1`, the inhibition is reported as 11.3%.
In the case of `O=C(Nc1nnc(S(=O)(=O)N2CCCCCC2)s1)c1cccc(Br)c1`, the inhibition is reported as 41.6%.
Molecule `O=[N+]([O-])c1c(NCCO)cc(Sc2nc3ccccc3s2)c2nonc12` has an inhibition of 0.96%.
`COc1ccc(CCn2c(NN=C3CCCC3)nc3c2c(=O)[nH]c(=O)n3C)cc1` was tested, and the inhibition was -4.07%.
`COc1ccc(OCc2nnc3n2N=C(c2ccccc2)C(CC(=O)O)S3)cc1` (stereo unspecified) showed an inhibition of 1.64%.
With `CCOC(=O)C1=C(c2ccc(OC)cc2)C(=O)c2ccccc2C1=O` the inhibition was 85.7% (active).
For `COc1ccc2c(c1)c(=Cc1ccc(N(C)C)cc1)c1cc(-c3ccccc3)[n+](C)n12`, the inhibition was 15.6%.
`COc1cccc(C(=O)Nc2nnc(S(=O)(=O)N3CCOCC3)s2)c1` was tested, and the inhibition was 54.9% (active).
In the case of `COc1ccc(CC(=O)NCC(=O)N/N=C/c2cc(Br)ccc2OC)cc1`, the inhibition is reported as 70.8% (active).
`O=C(NC1=CC(=O)c2ccccc2C1=O)c1ccccc1` was tested, and the inhibition was 60.6% (active).
With `O=C(CN1CCN(c2ccc(O)cc2)CC1)Nc1cc(S(=O)(=O)N2CCOCC2)ccc1Cl` the inhibition was 7.17%.
With `O=C1/C(=C\c2ccc([N+](=O)[O-])cc2)CS(=O)(=O)C/C1=C/c1ccc([N+](=O)[O-])cc1` the inhibition was -12.8%.
`O=C(Nc1nnc(S(=O)(=O)N2CCOCC2)s1)c1cccc(Br)c1` showed an inhibition of 48.1%.
`CCN1CCCC1CNC(=O)c1ccc2c(c1)NC(=O)/C(=C\c1ccccc1F)S2` (stereo unspecified) was tested, and the inhibition was -9.58%.
With `Cn1c(-c2sccc2OCc2cccc(C(F)(F)F)c2)n[nH]c1=S` the inhibition was 10.1%.
`c1ccc(-c2cn3c(n2)CCc2ccc4cccnc4c2-3)cc1` gave an inhibition of 45%.
For `O=c1[nH]c2ccccc2n2c(-c3ccccc3)nnc12`, the inhibition was 15.9%.
`CCN(CC)c1ccc2oc(=O)c(C)nc2c1` was tested, and the inhibition was 62.5% (active).
With `CCOc1ccccc1/C=N/NC(=O)CNC(=O)COc1ccccc1` the inhibition was 88.1% (active).
Molecule `CC(C)(C)NC(=O)COc1ccc(CNc2ccc3[nH]c(=O)[nH]c3c2)cc1` has an inhibition of 12.2%.
For `COc1cccc(C(=O)Nc2nnc(S(=O)(=O)N3CCCCC3)s2)c1`, the inhibition was 57% (active).
Work on `Cc1cccc(C(=O)Nc2nnc(S(=O)(=O)N3CCCCCC3)s2)c1` yielded an inhibition of 36.1%.
For `C=CCc1ccccc1OCC(=O)N/N=C/c1ccccc1OCC`, the inhibition was 43.5%.
